HT1080-NT tox – kills 2HG-producing HT-1080-NT fibrosarcoma cells; HT-1080-NT fibrosarcoma viability, CellTiter-Glo ATP luminescence, 48 h; Potency, µM (top dose mostly 46.1 µM), for the others: top-dose activity, negative = less viability, most hits filed as cytotoxic; hit rate 1.6% among 360,000; AID 686970;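 further: NT is the 2HG producing partner of a matched IDH1 knockdown line; 0% = DMSO-treated cells and -100% = media-only wells without cells; nearly all actives have a fitted effect of over 55% in size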
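Fibrosarcoma NT cells, 750 per well in 5% FBS RPMI, were exposed to compound for 48 hours. Viability: CellTiter-Glo luminescence.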
HT1080 IDH1KD tx – HT-1080 IDH1 knockdown cell toxicity (counter line); HT-1080 IDH1 knockdown viability, ATP luminescence, 48 h; Potency, µM (series often up to 46.1 µM), for inactives: top-dose activity, negative = toxicity, usual class: cytotoxic; hit rate 2% among 360,000; AID 686971;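 further: 0% = DMSO wells and -100% = cell-free medium wells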
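HT-1080-IDH1KD cells (IDH1 knocked down), 750/well in RPMI with 5% FBS, treated with compound 48 h at 37 degrees C. Viability by CellTiter-Glo luminescence, normalised to DMSO and no-cell wells; concentration-response curves classed.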
KB-3-1 tox – KB-3-1 parental cell cytotoxicity; KB-3-1 viability, CellTiter-Glo ATP luminescence, 72 h; Potency, µM (titrated, usually from 46.1 µM), hits mostly cytotoxic; hit rate 1.4% among 400,000; further: on the % scale 0 is the no-effect control and ±100 the full control effect; nearly all actives have a fitted effect of over 60% in size
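Cytotoxicity measured as CellTiter-Glo luminescence after 72 h at 37 C. Compound titrations were pinned onto drug-naive KB-3-1 parental adenocarcinoma cells grown in DMEM with 10% FBS, and normalized data fitted to concentration-response curves.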
KB-V1 MDR tox – KB-V1 MDR subline cytotoxicity | KB-V1 MDR cells viability, CellTiter-Glo, 72 h | Potency, µM (titrated, usually from 46.1 µM), actives largely listed as cytotoxic | hit rate 3.4% among 400,000 | AID 1347076; further: on the % scale 0 is the no-effect control and ±100 the full control effect; nearly all actives have a fitted effect of over 60% in size
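Drug-selected KB-V1 cells, grown in DMEM lacking phenol red with 10% FBS, receive compound titrations; after three days at 37 degrees C, surviving cell ATP is quantified by CellTiter-Glo luminescence and responses normalized and curve-fitted.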
ATXN2 expr inh – ATXN2 expression inhibition; HEK-293 ATXN2-luciferase reporter, luminescence, 24 h; Potency, µM (doses to about 57 µM), without a hit: at the highest dose activity change, negative = inhibition, usual class: inhibitors; hit rate 0.72% among 360,000; further: on the % scale 0 is the no-effect control and ±100 the full control effect; nearly all actives have a fitted effect of over 55% in size
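qHTS (up to 57 uM final) was run with 24 h compound exposure of reporter cells at 37 °C. Each well was multiplexed: SteadyGlo luminescence measured ATXN2-luciferase expression after a fluorogenic Gly-Phe-AFC viability readout (25 uM final).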
S2 tox – reduces viability in counter-screen for ATXN expression inhibitors. S2 cells (HEK-293 line with an ATXN2-luciferase reporter) viability, CellTiter-Fluor protease fluorescence, 24 h. Potency, µM (doses to about 56.7 µM), hits mostly cytotoxic. hit rate 0.49% among 400,000. AID 651635; further: nearly all actives have a fitted effect of over 40% in size
* = called active by the depositor; i = inactive; ? = inconclusive; . = not tested or not shown; ! = a repeat was not active; [ ] = remark or other dose. In the library only some 6.2% were active in any assay of this set; here they are far more common. The call rests on the fitted dose curve; in most records, active means well fitted curve in the direction sought with a large enough effect; inconclusive means small, poorly fitted or top-dose-only effect, or another doubt; inactive means no such curve, though single readings can be large; an effect the other way counts as inactive or inconclusive. Potency means the concentration at half of the fitted maximal effect.

SMILES | HT1080-NT tox | HT1080 IDH1KD tx | KB-3-1 tox | KB-V1 MDR tox | ATXN2 expr inh | S2 tox
Cc1c(N2C(=O)/C(=C/c3ccc(N(C)C)cc3)N(C)C2=S)c(=O)n(-c2ccccc2)n1C | -8% | -4% | i | i | 1% | 13µM*
O=C(COc1ccccc1-c1ccccc1)NCc1ccco1 | -17% | -18% | ? | i | 20% | i
O=c1[nH]cncc1OCc1ccccc1 | 5% | 7% | i | i | 8% | i
Clc1ccc(C[n+]2cc(-c3ccccc3)n3c2CCCCC3)c(Cl)c1 | 15µM* | 16µM* | 2.1µM* | ? | ? | ?
COc1cc2ncnc(Nc3ccc(F)c(Cl)c3)c2cc1NC(=O)C=CCN1CCCCC1 | . | . | . | . | 31µM* | .
O=C(NCCCN1CCN(c2ccccc2F)CC1)C1COc2ccccc2C1 (stereo unspecified) | . | . | i | i | -2% | i
Cc1cccc(C(c2sc3nc(-c4ccco4)nn3c2O)N2CCN(c3ccccc3F)CC2)c1 (stereo unspecified) | . | . | i | ? | 13% | i
CCCCCCN1C[C@@H](n2cc(COC(=O)c3ccccc3)nn2)[C@H](O)C[C@@H]1c1ccc(Cl)cc1 | 9% | 6% | i | i | ? | 32µM*
Cc1cccc(NC(=O)CSc2nc(C3CC3)nc3ccccc23)c1 | -8% | -22% | i | i | 18% | i
Cc1cccc(C(=O)N[C@H](C(=O)Nc2nc3ccccc3[nH]2)C(C)C)c1 | 5.8µM* | 5.8µM* | 5.2µM* | ? | ? | ?
CCOc1ccc(C2CC(=O)c3c([nH]c(C(=O)OC)c3C)C2)cc1OC (stereo unspecified) | ? | ? | i | ? | -25% | i
O=C(OC(c1ccccc1)c1nccc2ccccc12)c1cc([N+](=O)[O-])cc([N+](=O)[O-])c1 (stereo unspecified) | -10% | -14% | i | 8.2µM* | 2% | ?
Cc1nn(C)c(C)c1/C=C(/C(=O)C(C)(C)C)n1cncn1 | -13% | ? | i | ? | -18% | i
Cc1nc(-c2ccccn2)sc1C(=O)O | 10% | 13% | i | i | -2% | i
COc1ccc2c(C)nc(N/C(N)=N/S(=O)(=O)c3ccc(C)cc3)nc2c1 | -22% | -22% | i | i | -23% | i
Cc1ccc(C(=O)Nc2ccc(CN3CCN(C)CC3)c(C(F)(F)F)c2)cc1C#Cc1cnc2cccnn12 | . | . | . | . | 19µM* | .
Cc1ccc(NC(=O)C(C)Sc2nnc3ccccn23)cc1 (stereo unspecified) | 2% | 4% | i | i | . | i
CCN1CCN(c2cc(C(C)C)nc3c(-c4ccccc4)c(C)nn23)CC1 | ? | 16µM* | i | ? | ? | ?
Cc1ccc(-c2cc(-c3cccc(F)c3)n[nH]2)c(O)c1 | ? | ? | i | i | 96% | i
Cc1c(C(=O)N(C)CCOc2ccccc2)oc2c(Cl)cccc12 | 3% | 12% | i | 21µM* | 17% | i
Cc1cccc(-c2nn(-c3ccccc3)cc2C(=O)N2CCN(C3CCS(=O)(=O)C3)CC2)c1 (stereo unspecified) | -3% | 1% | i | 16µM* | 10% | i
Cc1c(C)n(Cc2ccc(F)cc2)c2ccc(C(=O)Nc3ccc(Cl)cc3)cc12 | . | . | ? | i | . | .
Cc1ccc(OCCOC(=O)c2cc(S(=O)(=O)N3CCCCC3)ccc2N2CCOCC2)cc1 | -1% | ? | 4.6µM* | 2.9µM* | -33% | ?
Clc1ccc(CCNC(c2ccc(Cl)cc2)c2nnc(-c3ccccc3)o2)cc1 (stereo unspecified) | . | . | i | i | -10% | i
COc1ccc2[nH]c(=O)c(CN(C3CCCCC3)C(c3nnnn3Cc3ccco3)C(C)C)cc2c1 (stereo unspecified) | -16% | -24% | ? | 12µM* | -28% | ?
SMILES | HT1080-NT tox | HT1080 IDH1KD tx | KB-3-1 tox | KB-V1 MDR tox | ATXN2 expr inh | S2 tox
CCOC(=O)c1c(C)[nH]c(C)c1S(=O)(=O)NCC(=O)NCc1cccc(Br)c1 | . | . | i | i | -6% | i
COCc1c(C#N)c(NCc2cc(OC)c(OC)c(OC)c2)nc(C)c1[N+](=O)[O-] | -13% | -22% | ? | 5.2µM* | -30% | i
CCCC/C=C1/CCC(CN(C)C)C1=O (stereo unspecified) | 5% | -27% | ? | ? | ? | .
CCN(CC)c1c2c(c(C#N)c3nc4ccccc4n13)CCC2 | 2% | 6% | i | 3.7µM* | -8% | i
COc1ccc(S(=O)(=O)N2CCOCC2)cc1NC(=O)Cc1cccs1 | 0% | 23% | ? | i | -19% | i
Cc1ccc2cc(C#N)c(SCC(=O)N3CCCc4ccccc43)nc2c1C | 1% | 3% | i | 2.6µM* | -3% | i
CC(C)NC(=O)C1(C)CCN1Cc1cccc(Cl)c1 (stereo unspecified) | 2% | 5% | i | i | 8% | i
Oc1cccc2ccc(Nc3ccccn3)nc12 | 5.8µM* | 5.8µM* | 5.8µM* | ? | 0% | .
Cc1ccc(NC(=O)Nc2nnc(CSCCOc3ccc(Cl)cc3)s2)cc1 | 2% | 2% | ? | ? | -14% | ?
CCOC(=O)C1=C(C)NC(=O)NC1/C(C)=C/c1ccccc1 (stereo unspecified) | -15% | ? | i | 21µM* | -21% | i
O=[N+]([O-])c1ccc(C=Nc2cccc3ccccc23)s1 | -23% | 23µM* | ? | ? | -10% | ?
CCOc1ccc(CC(=O)Nc2c(C(=O)c3ccccc3)oc3ccc(OC)cc23)cc1OCC | . | . | i | i | 13% | i
Cc1ccc(-n2ncc(-c3n[nH]c(=S)o3)c2N)cc1C | -3% | 4% | i | i | . | i
COCCN1C(=O)CCC1(C)C(=O)Nc1ccc2ccccc2c1 (stereo unspecified) | 24% | 13% | i | i | 12% | i
Cc1cc(C)c(OCC(=O)N/N=C/c2ccc3c(c2)OCO3)c(C)c1 | 18µM* | 13µM* | ? | i | ? | i
COc1ccc(NC(=O)Cn2c(=O)n(Cc3ccco3)c(=O)c3sc4ccccc4c32)cc1Cl | . | . | i | i | -3% | i
CC(=O)Oc1c(S(=O)(=O)c2ccc(C)cc2)c(C)nn1C(C)(C)C | -21% | -3% | ? | ? | 1% | i
COC(=O)N/N=C/c1cn(Cc2ccc(F)cc2)c2ccccc12 | -5% | -14% | i | i | -21% | i
CN(CC(=O)Nc1sc2c(c1C#N)CCCCC2)Cc1nc2ccccc2c(=O)[nH]1 | -7% | -16% | i | 16µM* | -15% | i
CCOC(=O)C1=C(C)NC(=O)NC1c1cccc(OC)c1OCc1ccccc1Cl (stereo unspecified) | -25% | ? | i | 13µM* | -17% | i

Source: PubChem BioAssay
